In the library only some 3.1% were active in any assay of this set; here they are far more common.
TrxR1 inh – blocks rat thioredoxin reductase 1 | O89049 | recombinant rTrxR1, NADPH fluorescence consumption, selenite substrate | Potency, µM (doses to about 114 µM), without a hit: top-dose activity change, negative = inhibition, usual class: inhibitors | 1% of 390,000 active; further: potency means the concentration at half of the fitted maximal effect; on the % scale 0 is the no-effect control and ±100 the full control effect; nearly all actives have a fitted effect of over 65% in size
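Rat TrxR1 (90 nM in the dispensed reagent) was pre-reduced with 400 uM NADPH for 5 min at room temperature, then incubated with compound for 15 min. After 400 uM selenite was added, NADPH fluorescence (Ex 340/Em 450 nm) was followed for 8 min.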
Mito fusion act – mitochondrial division inhibition or fusion activation; 0.23% of 320,000 active; S. cerevisiae fusion-defective mutant growth rescue, CellTiterGlo 48 h; Potency, µM (series often up to 46.1 µM), inactives show at the top dose growth rescue (activation), actives largely listed as activators; further: potency means the concentration at half of the fitted maximal effect; % of control where 0% means no effect; nearly all actives have a fitted effect of over 45% in size
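S. cerevisiae fusion-defective temperature-sensitive mutants (e.g. fzo1-1, mgm1-5) grown 48 h at 37C in YPEG (ethanol/glycerol non-fermentable) medium with 23 nl compound per well; growth rescue read as CellTiterGlo luminescence.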
A549 viability – counter-screen for Nrf2 inhibitors: cytotoxicity in A549 cells; A549 ARE-Fluc cells, CellTiter-Fluor viability, 18-24 h; Potency, µM (series often up to 46 µM), inactives show at the highest dose activity change, negative = cytotoxicity, actives largely listed as inhibitors; 0.16% of 390,000 active; AID 504648; further: potency means the concentration at half of the fitted maximal effect; on the % scale 0 is the no-effect control and ±100 the full control effect
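A549 ARE_Fluc cells in 5% FBS OPTI-MEM were exposed to compounds in concentration-response for 18-24 h at 37 deg C. Viability was read by CellTiter-Fluor fluorescence (Ex 405/Em 525) after 30 min, before the luciferase read.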
IDH1 R132H inh – blocks human mutant IDH1 R132H enzyme. O75874. IDH1-R132H enzyme, NADPH consumption, diaphorase/resazurin fluorescence. Potency, µM (series often up to 76.6 µM), for inactives: at the top dose activity change, negative = inhibition, hits mostly inhibitors. 0.093% of 390,000 active; further: potency means the concentration at half of the fitted maximal effect; on the % scale 0 is the no-effect control and ±100 the full control effect; nearly all actives have a fitted effect of over 65% in size
Target sequence (O75874 whole entry R132H, stated change not applied): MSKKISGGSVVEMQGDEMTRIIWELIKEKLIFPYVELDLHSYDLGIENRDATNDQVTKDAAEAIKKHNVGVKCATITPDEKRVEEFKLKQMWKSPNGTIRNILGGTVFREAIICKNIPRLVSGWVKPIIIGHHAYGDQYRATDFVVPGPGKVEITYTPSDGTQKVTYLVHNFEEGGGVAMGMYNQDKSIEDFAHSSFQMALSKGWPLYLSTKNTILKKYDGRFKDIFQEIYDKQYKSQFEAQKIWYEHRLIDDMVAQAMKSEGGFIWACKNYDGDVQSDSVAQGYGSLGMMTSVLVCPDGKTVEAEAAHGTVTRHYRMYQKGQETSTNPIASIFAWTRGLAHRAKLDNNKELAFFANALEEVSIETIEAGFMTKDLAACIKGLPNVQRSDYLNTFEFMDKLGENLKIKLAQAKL
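IDH1-R132H (0.5 ug/mL) preincubated 30 min with compound, then NADPH (0.016 mM) and alpha-KG (2 mM) added; 80 min at RT, pH 7.5. Remaining NADPH coupled via diaphorase/resazurin to fluorescence (540/590 nm); concentration-response curves normalized to no-enzyme control.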
TrxR1 substrate – is turned over as a substrate by rat TrxR1 | O89049 | purified TrxR1 substrate turnover, NADPH consumption readout | Potency, µM (highest dose often 114 µM), for the others: top-dose activity change, negative = substrate turnover | 0.01% of 390,000 active | AID 588456; further: potency means the concentration at half of the fitted maximal effect; on the % scale 0 is the no-effect control and ±100 the full control effect; nearly all actives have a fitted effect of over 50% in size
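Rat TrxR1, dispensed at 90 nM, was prereduced with 400 uM NADPH (final) for 5 min at ~22 deg C, then incubated with compound 15 min before 400 uM selenite. A first-read NADPH fluorescence drop versus no-compound background flagged substrates.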
Nrf2 block – blocks Nrf2 signaling; A549 ARE-Fluc reporter, luciferase luminescence, 18-24 h; Potency, µM (series often up to 46 µM), for inactives: at the top dose activity change, negative = inhibition, most hits filed as inhibitors; 2.1% of 360,000 active; AID 504444; further: potency means the concentration at half of the fitted maximal effect; on the % scale 0 is the no-effect control and ±100 the full control effect; nearly all actives have a fitted effect of over 60% in size
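A549 ARE_Fluc cells (5000/well, 5% FBS OPTI-MEM) pre-incubated 2 h, then treated with compounds 18-24 h at 37C/5% CO2 in concentration-response. CellTiter-Fluor viability read first; BugLite luciferase luminescence after 15 min at room temperature gives Nrf2 activity.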
IDH1 autofl – counter-screen for mutant IDH1 inhibitors: fluorescence interference; 750 tested, under 10 active; Resorufin detection reagent fluorescence interference, cell-free; shares compounds with IDH1 R132H inh; inhibition of signal, % at 51.2 µM;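 further: 0% = wells with normal resorufin and full inhibition = wells lacking resorufin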
IDH1 WT – inhibits human wild-type IDH1, mutant selectivity check; shares compounds with IDH1 R132H inh; WT IDH1 enzyme, NADPH diaphorase/resazurin fluorescence; Potency, µM (titrated, usually from 115 µM), without a hit: top-dose activity change, negative = inhibition, usual class: inhibitors; 9% of 750 active;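 further: potency means the concentration at half of the fitted maximal effect; 0% = full WT IDH1 enzyme control and full inhibition = no enzyme wells; nearly all actives have a fitted effect of over 55% in size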
Target sequence (O75874 whole entry, looked up): as the sequence (O75874 whole entry R132H, stated change not applied) above, with H132R counted along it
IDH1 R132H conf – inhibits human mutant IDH1 enzyme in cherrypick confirmation. IDH1 R132H enzyme, NADPH diaphorase/resazurin fluorescence. 83% of 750 active. shares compounds with IDH1 R132H inh. Potency, µM (series often up to 76.6 µM), without a hit: top-dose activity change, negative = inhibition, actives largely listed as inhibitors. AID 624002; further: potency means the concentration at half of the fitted maximal effect; nearly all actives have a fitted effect of over 50% in size
The depositor's hits bear a star; ? = inconclusive; nt = no result shown; [ ] = another dose, or the depositor's remark. The call rests on the fitted dose curve; in most records, active means well fitted curve in the direction sought with a large enough effect; inconclusive means small, poorly fitted or top-dose-only effect, or another doubt; inactive means no such curve, though single readings can be large; an effect the other way counts as inactive or inconclusive.

SMILES	TrxR1 inh	Mito fusion act	A549 viability	IDH1 R132H inh	TrxR1 substrate	Nrf2 block	IDH1 autofl	IDH1 WT	IDH1 R132H conf
COc1ccc(-c2nc3c4c(ncn3n2)-c2ccccc2CC42CCCC2)cc1	10%	7%	0%	-2%	5%[57.1 µM]	-9%	nt	nt	nt
Cc1nc2c(c(C)nn2-c2ccccc2)c(C)c1CCC(=O)Nc1ccc(F)cc1	1%	nt	-5%	-10%	42%	?	nt	nt	nt
CC(C)c1ccc(C2c3c(-c4ccccc4O)n[nH]c3C(=O)N2Cc2ccncc2)cc1 (stereo unspecified)	24%	nt	-19%	16µM*	-1%	?	-14	-4%	22µM*
CC(C)CNS(=O)(=O)c1ccc(CCC(=O)Nc2cc(Cl)ccc2Oc2ccccc2)cc1	27%	20%	-1%	4%	5%[57.1 µM]	nt	nt	nt	nt
CC(C)C[C@H](NC(=O)c1[nH]cnc1C(=O)N[C@@H](C)c1ccccc1)C(=O)OC(C)(C)C	-9%	7%	?	18µM*	-11%	?	7	-14%	20µM*
CCC(=O)C1=C(c2ccc(C)cc2)N(C(=O)CC)n2c(nnc2C2CCCCC2)S1	21%[57.1 µM]	nt	5%	1%	9%[57.1 µM]	nt	nt	nt	nt
Cc1cc(C)c(C)c(S(=O)(=O)N2CCN(c3ccccn3)CC2)c1C	-19%	?	2%	0%	-12%	?	nt	nt	nt
Cc1cccc2c1N(CCOc1ccc(C(C)(C)C)cc1)C(=O)C2=O	-18%	-4%	18%	?	-15%	-4%	-4	-18%	25µM*
COc1ccc(N(C(C)C(=O)N2CCCC2)S(C)(=O)=O)cc1 (stereo unspecified)	11%	0%	2%	3%	1%	-2%	nt	nt	nt
COc1ccc(Br)cc1/C=N/NC(=O)c1nc(-c2ccccc2)n2c1CCCCC2	1%	13%	0%	?	-4%	?	3	1%	?
COc1ccc(CNC(=O)c2cc3cc(C)ccc3n2C)cc1	29%	nt	0%	7%	4%	?	nt	nt	nt
COc1cccc(-n2cc(C(=O)Oc3cccc(C(F)(F)F)c3)c3ccccc3c2=O)c1	12%[57.1 µM]	nt	7%	-8%	-7%[57.1 µM]	nt	nt	nt	nt
O=C(NC1CCCC1)C(c1ccsc1)N(C(=O)Cc1cccs1)c1ccccc1 (stereo unspecified)	25%	11%	-1%	?	-2%	5%	-4	7%	2.8µM*
O=C(NCc1ccco1)C(c1cccs1)N(C(=O)Cc1cccs1)c1ccccc1 (stereo unspecified)	?	0%	-14%	?	-2%	-2%	-11	4%	?
Cc1ccc(C)c(Sc2ccc(NC(=O)CCl)cc2)c1	-25%	6%	0%	?	-1%	7%	-6	-27%	40µM*
CCc1cccc(C)c1NC(=O)CSc1nc2ccccc2nc1Cc1ccccc1	14%[57.1 µM]	nt	-5%	-19%	-3%[57.1 µM]	nt	nt	nt	nt
CCn1c2ccccc2c2cc(/C=N/n3c(-c4cc(C)[nH]n4)n[nH]c3=S)ccc21	19%[11.4 µM]	4%	-9%	?	4%[57.1 µM]	?	-8	-2%	14µM*
CC(C)CC(OC(=O)CNC(=O)c1ccccc1)C(=O)Nc1cc(C(F)(F)F)ccc1Cl (stereo unspecified)	nt	nt	-8%	nt	nt	-3%	nt	nt	nt
Cc1ccc(N2C(=O)c3n[nH]c(C)c3C2c2ccc(C(C)C)cc2)cc1 (stereo unspecified)	7%	nt	-12%	?	-2%	?	-11	-16%	28µM*
O=C(NC1CCCC1)C(c1ccncc1)N(C(=O)c1ccco1)c1ccc(F)c(Cl)c1 (stereo unspecified)	7%[57.1 µM]	-21%	4%	?	7%[0.0914 µM]	4%	4	1%	40µM*
COc1cc(OC)c(C=Cc2ccncn2)c(OC)c1	nt	nt	nt	19%	nt	nt	nt	nt	nt
Cc1ccc(N2CCN(C(=O)NCc3noc4ccc(C)cc34)CC2)c(C)c1	19%	nt	-4%	-8%	-1%	?	nt	nt	nt
CCOC(=O)c1ccc(N2C(=O)c3n[nH]c(-c4ccco4)c3C2c2cccc(O)c2)cc1 (stereo unspecified)	-26%	nt	1%	?	-18%	-10%	0	-11%	35µM*
NNC(=O)c1csc(Cc2c(Cl)sc3ccc(Cl)cc23)n1	16%	12%	-4%	52µM*	4%	5%	6	14%	-11%
CN(C)c1ccc(/C=C/c2ccnc3ccc(-c4ccccc4)cc23)cc1	-1%	nt	nt	nt	-10%	nt	nt	nt	nt
SMILES	TrxR1 inh	Mito fusion act	A549 viability	IDH1 R132H inh	TrxR1 substrate	Nrf2 block	IDH1 autofl	IDH1 WT	IDH1 R132H conf
CC1(C)CC(=O)C2=C(C1)NC1=C(C(=O)c3ccccc31)C2c1cc([N+](=O)[O-])ccc1O (stereo unspecified)	?	2%	-28%	?	2%	?	11	-7%	32µM*
CCOc1ccc(-c2cc3nc(C4CCN(C(=O)OC(C)(C)C)CC4)c(C(=O)O)cn3n2)cc1	1%	8%	-9%	16µM*	21%	?	4	79µM*	14µM*
COCCn1c(C)cc(C(=O)CSc2n[nH]c(N)n2)c1C	-15%	-5%	-5%	4%	-4%	10%	nt	nt	nt
Cc1nc([N+](=O)[O-])c(Br)n1CC(=O)c1ccc2ccccc2c1	11µM*	-4%	-15%	?	-5%	?	2	?	28µM*
O=C(C[n+]1cccc(Cl)c1)c1ccc(O)c(O)c1	-7%	nt	nt	nt	-10%	nt	nt	nt	nt
CCN(CC)S(=O)(=O)c1ccc2c(c1)N(CC(=O)Nc1ccc(Cl)cc1)C(=O)C1CCCN21 (stereo unspecified)	5%[57.1 µM]	nt	1%	?	5%[57.1 µM]	?	4	-2%	28µM*

Compound activity from PubChem.
